Reference: PubChem BioAssay (Tox21)
Records with an inconclusive call do not appear. Unmarked numbers belong to inactive results. The source made the active and inactive calls. Calls follow the shape of the dose curve; as a rule, active = well fitted inhibition curve with a large enough effect in the signal ratio in the repeat runs; inconclusive = weak or mixed curves, or effect the other way; inactive = flat fitted curve, though single readings scatter; the % refers to the signal ratio.

Assay: qHTS assay for small molecule disruptors of the mitochondrial membrane potential (AID 720635)
Conditions: HepG2 mitochondrial membrane potential, Mito-MPS dye ratio; series mostly up to 83.2 µM; ratio activity, negative = MMP loss: at the top concentration
Excerpt: U.S. Tox21 Program National Center for Advancing Translational Sciences [NCATS] NIH Chemical Genomics Center [NCGC] U.S. Environmental Protection Agency [EPA] National Institutes of Environmental Health Sciences [NIEHS] National Toxicology Program [NTP] U.S. Food and Drug Administration [FDA] Tox21 Assay Overview: Mitochondrial membrane potential (MMP), one of the parameters for mitochondrial function, is generated by mitochondrial electron transport chain that creates an electrochemical gradient by a series of redox reactions. This gradient drives the synthesis of ATP, a crucial molecule for various cellular processes. Measuring MMP in living cells is commonly used to assess the effect of chemicals on mitochondrial function. […] The dye accumulates in the mitochondria of healthy cells as aggregates, with red fluorescence. The mitochondrial potential collapses and the dye can no longer accumulate in the mitochondria and remains in the cytoplasm in monomers, with green fluorescence.
Tox21 Assay Protocol Summary: 2,000 HepG2 cells in 5 uL/well were dispensed into black, clear-bottom 1536-well plates using a Multidrop Combi (Thermo Scientific) dispenser. The assay plates were incubated overnight at 37C to allow cells to attach to the wells, followed by the transfer of 23 nL compound or DMSO vehicle by a pin tool (Kalypsys). The plates were incubated for 1 hr at 37C and 5% CO2, followed by the addition of 5 uL of 2X Mito-MPS dye (BD Biosciences) into each well using Flying Reagent Dispenser (Aurora Discovery) and then following 30 min incubation at 37C. Fluorescence intensity (490nm excitation and 535nm emission for monomers; and 540nm excitation and 590nm emissions for aggregates) was measured using an Envision plate reader.
% is scaled to controls: 0 for no effect and ±100 for the full control effect; potency is read from the fitted curve at half-maximal effect.

SMILES	ratio activity, negative = MMP loss	Potency
O=C1OC(=O)c2c(Br)c(Br)c(Br)c(Br)c21	21.5%	
CCCCOC(=O)CCCCC(=O)OCCCC	5.68%	
O=C1OC[C@H](Cc2cccc(O)c2)[C@H]1Cc1cccc(O)c1		8.24 µM (active)
COC(=O)CC(C(C)=O)C(=O)OC (stereo not given)	21.2%	
Nc1ccc(NC(=O)c2ccc(N)cc2)cc1		1.37 µM (active)
CC(=O)NCCO	-12%	
Nc1ccc(S(=O)(=O)NCc2ccccc2)cc1	-10.9%	
CS(=O)(=O)c1ccc([C@@H](C[C@H]2CCC(=O)C2)C(=O)Nc2cnccn2)cc1Cl	6.32%	
CN=C(N)NC(=O)Nc1c(C)cccc1C	1.92%	
CC(=O)OCCC1CCCCC1	13.2%	
O=S(=O)(Cl)c1c(Cl)cccc1Cl	2.53%	
COC(OC)OC	10.8%	
Nc1ccc(N=Nc2ccc(N)cc2)cc1		6.85 µM (active)
Cc1ccc2c(c1)CCCN2	-8.62%	
O=NN(CCCl)C(=O)NCCCl	-11.6%	
CCCOC(=O)c1c(Cl)c(Cl)c(Cl)c(Cl)c1C(=O)OCCC		61.1 µM (active)
O=C(/C=C/c1ccc([N+](=O)[O-])cc1)c1ccccc1		30.7 µM (active)
CCCCCCCCCCCCCCN(C)C	6.72% [at 39.1 µM]	
O=C(O)c1cccc(Oc2ccccc2)c1	5.03%	
CCCCCCCC(=O)OCCCCCC	17.5%	

SMILES	ratio activity, negative = MMP loss	Potency
COC(=O)c1sccc1S(N)(=O)=O	13.9%	
C=CC(=O)O	-19.9%	
CC(C)C(O)C(C)(C)CO (stereo not given)	11.5% [at 95.3 µM]	
CCN(CC)CCNC(=O)c1cc(Cl)c(N)cc1OC	9.32%	
CC[C@H]1OC(=O)[C@H](C)[C@@H](O[C@H]2C[C@@](C)(OC)[C@@H](O)[C@H](C)O2)[C@H](C)[C@@H](O[C@@H]2O[C@H](C)C[C@H](N(C)C)[C@H]2O)[C@](C)(O)C[C@@H](C)C(=O)[C@H](C)[C@@H](O)[C@]1(C)O		inactive
CC(=O)OCCC(C)CC(C)(C)C (stereo not given)	-6.13%	
O=C1NC(=O)c2cccc3cccc1c23		10.9 µM (active)
CC[C@@H](CO)NCCN[C@@H](CC)CO	4.63% [at 39.1 µM]	
CC1=C2[C@@H]([C@H](C)CC[C@H]2/C=C(\C)C(=O)O)[C@H](O)C1	13.6%	
CCN(CC)C(=O)N1CCN(C)CC1	21.7% [at 39.1 µM]	
Nc1nc(-c2ccc([N+](=O)[O-])cc2)cs1		3.1 µM (active)
c1ccc2sc(SSc3nc4ccccc4s3)nc2c1	-14.1%	
Cc1ccc(S(=O)(=O)NC(=O)NC2CCCCC2)cc1	8.92%	
CCO[Si](C)(CCCOCC1CO1)OCC (stereo not given)	10.8%	
Cc1ccc2nc(N)[nH]c(=O)c2c1Sc1ccncc1	-14.8%	
C[C@@H]1C[C@H]2[C@@H]3CCC4=CC(=O)C=C[C@]4(C)[C@@]3(F)[C@@H](O)C[C@]2(C)[C@@]1(O)C(=O)COP(=O)(O)O		inactive
Cc1cccc(C)c1NC(=O)c1cc(S(N)(=O)=O)c(Cl)cc1O	16.6%	
CC(=O)OCC(C)C	10.6%	
FC(F)(F)C(F)(F)C(F)(F)C(F)(F)CCI	9.97% [at 39.1 µM]	
BrC(Br)C(Br)Br	9.75%	
